# Only some compounds are listed: those with a hit (about 3% of all), similar ones and a draw of the others.
# PAFAH2 FP inh: inhibitors of human PAFAH2; Q99487; recombinant PAFAH2, FP-rhodamine activity probe, fluorescence polarization; inhibition, % at 3.39 µM; hit rate 0.99% among 340,000; AID 492956;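 active = inhibition above the mean over all tested compounds plus 3 SD, cut at about 30% in these data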;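 note: inhibitors block probe labeling of enzyme so polarization drops; 0% = enzyme with DMSO and 100% = wells lacking PAFAH2 protein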
# CTSL1 counter: cathepsin L1 inhibition, PFM18AAP counter-screen | recombinant F. hepatica cathepsin L1, Z-Leu-Arg-MCA fluorescence | inhibition, % at 5.96 µM | hit rate 0.49% among 300,000 | AID 1906;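 active = inhibition above the mean of all tested compounds plus 3 SD, set per screening campaign, cut at about 17% in these data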;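 note: 0% = plate median of test compound wells and 100% = 1 µM Z-Phe-Ala-diazomethylketone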
# PAFAH1B3 inh: inhibitors of human PAFAH1B3; Q15102; recombinant PAFAH1B3, FP-rhodamine probe, fluorescence polarization; inhibition, % at 3.39 µM; hit rate 0.28% among 340,000; AID 492972;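 active = inhibition above the screen-wide average of all tested compounds plus 3 SD, cut at about 25% in these data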;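 note: 0% = enzyme with DMSO only and 100% = wells lacking PAFAH1B3 protein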
# pPAFAH inh: pPAFAH (human) enzyme inhibition; recombinant pPAFAH, FP-rhodamine probe fluorescence polarization; hit rate 1.5% among 330,000; inhibition, % at 3.39 µM;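 active = inhibition above the mean inhibition across the screen plus 3 SD, cut at about 25% in these data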;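 note: inhibitors block binding of the rhodamine activity-based probe so polarization drops; 0% = enzyme with DMSO and 100% = wells lacking pPAFAH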
# PAFAH1B2 inh: inhibitors of human PAFAH1B2; P68402; recombinant PAFAH1B2, FP-rhodamine activity probe, fluorescence polarization; inhibition, % at 3.39 µM; hit rate 1.2% among 340,000;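 active = inhibition above the mean of all tested compounds plus 3 SD, cut at about 24% in these data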;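 note: 0% = enzyme with DMSO and 100% = wells lacking PAFAH1B2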
# PP5 inh: PP5 (human) phosphatase inhibition; P53041; purified PP5c, OMFP substrate fluorescence; inhibition, % at 6.7 µM; hit rate 0.18% among 320,000;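 active = inhibition above the campaign's mean inhibition across all tested compounds plus 3 SD, cut at about 9.5% in these data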;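 note: 0% = DMSO only and 100% = 100 µM cantharidin control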
# PAFAH1B3 confirm: PAFAH1B3 (human) inhibition, confirmed; hit rate 30% among 390; AID 493032; recombinant PAFAH1B3, FP-Rh activity-based probe, fluorescence polarization; inhibition, % at 3.39 µM; shares compounds with PAFAH1B3 inh;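 active = average inhibition over triplicate runs above the hit cutoff set in the earlier primary screen, cut at about 25% in these data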;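 note: 0% = enzyme with DMSO and 100% = wells lacking PAFAH1B3 protein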
# Numbers without * were called inactive; · = no result shown.
SMILES,PAFAH2 FP inh,CTSL1 counter,PAFAH1B3 inh,pPAFAH inh,PAFAH1B2 inh,PP5 inh,PAFAH1B3 confirm
COC1C(O)C(C)OC(OC2C(Oc3cccc4c(O)c5c(=O)oc6ccc(C)c7c(=O)oc(c34)c5c67)OC(C)C(O)C2O)C1O (centres undefined),-3,·,16,·,5,·,·
O=C(COc1ccccc1F)N1CCN(CCN2C(=O)c3cccc4cccc(c34)C2=O)CC1,2,1,28*,3,2,-1,5
O=C(O)CC1OCC=C2CN3CCC45C6=CC(=O)C(=O)C([N+](=O)[O-])=C6NC4C1C2CC35 (centres undefined),9,106*,72*,5,10,21*,9
CCc1cc(=O)oc2cc(OCC(=O)N3C[C@H]4C[C@@H](C3)c3cccc(=O)n3C4)c(Cl)cc12,6,0,8,1,4,5,·
CCCCCn1c(NC(=O)c2ccco2)c(C(=O)OCC)c2nc3ccccc3nc21,3,3,55*,8,23,1,50*

# Screening data as filed in PubChem BioAssay.
